Laboratory results from PubChem BioAssay (NCATS).
Inconclusive results are not listed. Where a call stands in place of a potency, no number is given. Values without a mark were called inactive. Active and inactive are the calls of the source. Calls come from the whole dose curve; as a rule, active = well fitted cell-killing curve with a large enough effect; inconclusive = small, poorly fitted or top-dose-only effect, or effect the other way; inactive = no such curve, though single readings can be large or run the other way.

assay: Viability qHTS for spleen associated tyrosine kinase inhibitor (SYKi) naive MV4-11 cells (AID 1963823); details: MV4-11 AML viability, CellTiter-Glo luminescence, 72 h; series mostly up to 45 µM; note: nearly all actives have a fitted effect of over 40% in size
How it was run: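 Compounds were dispensed acoustically onto plates, MV4-11 cells (SYKi-naive) added at 500 per well, and plates incubated 72 hr at 37 C. CellTiter-Glo was added and luminescence measured after 10 min.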
Potency is the fitted concentration of half-maximal effect.

Compound	Potency	viability (% of control)
CC1CCC23COC(=O)C2=CC(O)CC3C1(C)CCC1=CC(O)OC1=O (stereo not given)	inactive	–
CC(=O)c1c(C)cccc1O[C@@H]1O[C@H](CO)[C@@H](O)[C@H](O)[C@H]1O	inactive	–
CCCc1cc(C(=O)N[C@H](Cc2ccc(-c3cccc(OC(F)(F)F)c3)nc2)C(=O)N[C@@H]2CCNC2)sc1C	6.61 µM (active)	–
CC1=CC(=O)CC2C1(O)CCC(C)C21CC(c2ccoc2)OC1=O (stereo not given)	inactive	–
CC(C)CC(=O)O[C@@H]1OC=C(CO[C@@H]2O[C@H](CO)[C@@H](O)[C@H](O)[C@H]2O)[C@H]2[C@@H]3O[C@H]3[C@@](O)(CO)[C@@H]12	inactive	–
CC[C@@H]1C(=O)O[C@]23C=C[C@@H]4C(C(=O)OC)=CO[C@H](O[C@@H]12)[C@@H]43	3.66 µM (active)	–
CC(=O)N[C@H]1[C@H](O[C@H]2CC[C@@]3(C)C(CC[C@]4(C)C3CC=C3C5CC(C)(C)CC[C@]5(C(=O)O)[C@H](O[C@@H]5O[C@H](CO)[C@@H](O)[C@H](O)[C@H]5O)C[C@]34C)C2(C)C)O[C@H](CO[C@@H]2OC[C@H](O)[C@H](O)[C@H]2O[C@@H]2OC[C@@H](O)[C@H](O)[C@H]2O)[C@@H](O)[C@@H]1O (stereo not given in full)	–	57% [at 9.25 µM]
O=c1ccc2ccc(OCCCCN3CCN(c4cccc5sccc45)CC3)cc2[nH]1	10.3 µM (active)	–
C=C(C(=O)O)C1CCC2(C)CCC(O)C(C)(O)C2C1 (stereo not given)	inactive	–
CC(C)CC1NC(=O)C(C(C)c2ccccc2)NC(=O)C(C(C)C)NC(=O)C(C)NC(=O)CCCNC(=O)C(Cc2c[nH]c3ccccc23)NC(=O)C(C)NC1=O (stereo not given)	inactive	–
C[C@@H]1CC[C@@]2(OC1)O[C@H]1C[C@H]3[C@@H]4CC=C5C[C@@H](O)CC[C@]5(C)[C@H]4CC[C@]3(C)[C@H]1[C@@H]2C	inactive	–
CNc1nc(-c2ccc3c(N)n[nH]c3c2)cc(N2C[C@@H](C(=O)NC3CCCCC3)CC[C@H]2C)n1	5.25 µM (active)	–
CC(C)[C@@](C)(O)[C@@H]1CN(c2nc(-c3[nH]nc4ncccc34)c(F)cc2Cl)CCN1	0.366 µM (active)	–
CCCCOc1ccc(CC/C=C2\SC(=O)N(CCN)C2=O)cc1	5.17 µM (active)	–
CN1c2ccccc2C(=O)N2CCC3c4ccccc4NC3C21 (stereo not given)	2.55 µM (active)	–
O=C1OCc2cc3cccc(O[C@@H]4O[C@H](CO)[C@@H](O)[C@H](O)[C@H]4O)c3c(O)c21	inactive	–
C=C1CC2OC(=O)C(=C)C2C(OC(=O)/C(C)=C\C)CC2(C)OC1=CC2=O (stereo not given)	0.453 µM (active)	–
C[C@@H]1O[C@@H](O[C@H]2[C@H](OC(=O)[C@]34CCC(C)(C)C[C@H]3C3=CCC5[C@@]6(C)CC[C@H](O[C@@H]7O[C@H](CO[C@@H]8OC[C@H](O)[C@H](O)[C@H]8O[C@@H]8OC[C@@H](O)[C@H](O)[C@H]8O)[C@@H](O)[C@H](O)[C@H]7O)C(C)(C)C6CC[C@@]5(C)[C@]3(C)C[C@H]4O)O[C@H](CO)[C@@H](O)[C@@H]2O)[C@H](O[C@@H]2O[C@H](CO)[C@@H](O)[C@H](O)[C@H]2O)[C@H](O)[C@H]1O[C@@H]1OC[C@@H](O)[C@H](O[C@@H]2OC[C@@H](O)[C@H](O)[C@H]2O)[C@H]1O (stereo not given in full)	–	93.4% [at 4.97 µM]
CNCCC=C1c2ccccc2CCc2ccccc21	11.6 µM (active)	–
CCC1C(=O)N(C)c2cnc(Nc3ccc(C(=O)NC4CCC(N5CCN(CC6CC6)CC5)CC4)cc3OC)nc2N1C(C)C (stereo not given)	0.0259 µM (active)	–

Compound	Potency	viability (% of control)
CC(C)(O[C@@H]1O[C@H](CO)[C@@H](O)[C@H](O)[C@H]1O)C(OC(=O)/C=C\c1ccc(O)cc1)C(=O)OCc1ccc(O[C@@H]2O[C@H](CO)[C@@H](O)[C@H](O)[C@H]2O)cc1 (stereo not given in full)	inactive	–
CCC(C)/C=C(C)/C=C/C1=CC2=C(Cl)C(=O)C(C)(OC(C)=O)C(=O)C2(O)C(OC)O1 (stereo not given)	11.2 µM (active)	–
C[C@@H]1CC[C@H]2C(C)(C)[C@H](O)[C@H](O)C[C@]2(C)[C@@]12Cc1c(O)cc3c(c1O2)CNC3=O	inactive	–
Cc1ccc(-c2ccc3c(ccc4sc5c(c43)NC[C@@H](C)NC5=O)n2)cn1	2.59 µM (active)	–
COC(=O)c1ccccc1O[C@@H]1O[C@H](CO[C@@H]2OC[C@@H](O)[C@H](O)[C@H]2O)[C@@H](O)[C@H](O)[C@H]1O	inactive	–
CC1(C)SC2C(NC(=O)[C@H](NC(=O)N3CCNC3=O)c3ccccc3)C(=O)N2C1C(=O)O (stereo not given in full)	inactive	–
C=C1CC2C3(C)C=CC(=O)OC(C)(C)C3CC(OC(C)=O)C2(C)C2C(=O)OC(C)C(=O)C12C (stereo not given)	inactive	–
C=CC(C)(CCC=C(C)C)O[C@@H]1O[C@H](CO)[C@@H](O)[C@H](O)[C@H]1O (stereo not given in full)	inactive	–
COc1ccc(-c2ccc3c(N4CCOCC4)nc(N4CC(C)OC(C)C4)nc3n2)cc1CO (stereo not given)	0.291 µM (active)	–
C=CC(C)(O)CC/C=C(\C)C(=O)O[C@@H]1[C@@H](O)[C@H](OC(C)(C=C)CC/C=C(\C)C(=O)O)O[C@H](CO)[C@H]1OC(=O)/C(C)=C/CCC(C)(O)C=C (stereo not given in full)	inactive	–
CC1OC(OC2C(C)OC(OC3C(OC(=O)C45CCC(C)(C)CC4C4=CCC6C7(C)CCC(OC8OC(C(=O)O)C(O)C(O)C8OC8OC(CO)C(O)C(OC9OC(C)C(O)C(O)C9O)C8O)C(C)(CO)C7CCC6(C)C4(C)CC5)OC(CO)C(O)C3O)C(O)C2O)C(O)C(O)C1O (stereo not given)	–	89.1% [at 9.25 µM]
C[C@@H]1O[C@@H](O[C@H]2[C@H](Oc3cc(O)c(C(=O)CCc4ccc(O)cc4)c(O)c3)O[C@H](CO)[C@@H](O)[C@@H]2O)[C@H](O)[C@H](O)[C@H]1O	inactive	–
CC(=O)OCC(Cc1ccccc1)NC(=O)C(Cc1ccccc1)NC(=O)c1ccccc1 (stereo not given)	inactive	–
CC(CCc1ccc(O)cc1)O[C@@H]1O[C@H](CO[C@@H]2OC(CO)[C@H](O)[C@H]2O)[C@@H](O)[C@H](O)[C@H]1O (stereo not given in full)	inactive	–
CC[N+]1(C/C2=C/CCCCCC2)CCC(NC(=O)C2c3cc(Cl)ccc3Oc3ccc(Cl)cc32)CC1 (stereo not given)	6.51 µM (active)	–
CS(=O)(=O)c1ccc([C@@H](CC2CCCC2)C(=O)Nc2nccs2)cc1	8.33 µM (active)	–
CCOC(=O)OCC/C(SC(=O)OCC)=C(\C)N(C=O)Cc1cnc(C)nc1N	inactive	–
CC1(C)CC[C@]2(C(=O)O[C@@H]3O[C@H](CO)[C@@H](O)[C@H](O)[C@H]3O)CC[C@]3(C)C(=CCC4[C@@]5(C)C[C@@H](O)[C@H](O)[C@@](C)(CO)C5[C@H](O)C[C@]43C)C2[C@@H]1O (stereo not given in full)	inactive	–
CC(C)C[C@@H]1NC(=O)[C@@H](Cc2ccccc2)NC(=O)C(CCCCCC(=O)C2CO2)NC(=O)[C@@H]2CCCCN2C1=O (stereo not given in full)	0.0252 µM (active)	–
COC1OC(O)C2(CCC3(O2)C(C)CC2OC(=O)C4(C)CCCC3(C)C24)C1O (stereo not given)	inactive	–
